According to publication PMC5540273 (PLoS ONE, 2017):

Assays:
Details in all cases: concentration: 1 μM, replicates: in singlicate; n = 1
CDC2L2 = system: CDC2L2
CDC2L5 = system: T1, CDC2L5
T1 construct: gene CDK13

CDK11 = system: T2, CDK11
T2 construct: gene CDK19

CDK2 = system: CDK2
CDK3 = system: CDK3
CDK4-cyclinD1 = system: CDK4-cyclinD1
CDK4-cyclinD3 = system: CDK4-cyclinD3
CDK4 = system: CDK4
CDK5 = system: CDK5
CDK7 = system: CDK7
CDK8 = system: CDK8
CDK9 = system: CDK9
CDKL1 = system: CDKL1
CDKL2 = system: CDKL2
CDKL3 = system: CDKL3
CDKL5 = system: CDKL5
CHEK1 = system: CHEK1
CHEK2 = system: CHEK2
CIT = system: CIT
CLK1 = system: CLK1
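Note: KINOMEscan kinase panel screen.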

Compound	%Inh (CDC2L2)	%Inh (CDC2L5)	%Inh (CDK11)	%Inh (CDK2)	%Inh (CDK3)	%Inh (CDK4-cyclinD1)	%Inh (CDK4-cyclinD3)	%Inh (CDK4)	%Inh (CDK5)	%Inh (CDK7)	%Inh (CDK8)	%Inh (CDK9)	%Inh (CDKL1)	%Inh (CDKL2)	%Inh (CDKL3)	%Inh (CDKL5)	%Inh (CHEK1)	%Inh (CHEK2)	%Inh (CIT)	%Inh (CLK1)
CCn1cnc2c(NCc3ccccc3)ncnc21 [SKF-96418]	0%	10%	0%	0%	0%	0%	0%	8%	0%	0%	40%	20%	13%	10%	12%	0%	0%	0%	16%	0%
Fc1cc(Cl)ccc1Nc1ccnc2cc(-c3ccc(CN4CCOCC4)o3)ccc12 [GW560109]	0%	0%	0%	0%	18%	0%	0%	0%	0%	0%	0%	0%	0%	58%	0%	0%	12%	46%	43%	17%
COc1cc(Nc2ccnc3cc(-c4ccncc4)ccc23)cc(OC)c1OC.Cl [GW494610]	0%	0%	2%	1%	1%	39%	0%	27%	0%	0%	43%	0%	100%	8%	11%	0%	0%	0%	41%	9%
CN(c1ccc(NC(=O)N2CCN(CCCN3CCOCC3)CC2)cc1)c1ccnc(Nc2ccc(CS(C)(=O)=O)cc2)n1.Cl [GW830899]	1%	0%	0%	0%	18%	0%	0%	0%	0%	0%	44%	0%	100%	9%	0%	0%	0%	0%	16%	7%
COc1cc(Nc2nccc(N3CCC(NS(=O)(=O)c4ccc(NC(C)=O)cc4)CC3)n2)cc(OC)c1OC [GSK1379825]	0%	0%	0%	0%	7%	16%	0%	0%	0%	0%	31%	0%	19%	24%	0%	0%	0%	0%	17%	2%
COC(=O)Nc1nc2ccc(Oc3ccc(CC(=O)Nc4cc(C(F)(F)F)ccc4F)cc3)cc2[nH]1 [GW680903]	8%	0%	0%	0%	11%	27%	4%	10%	0%	0%	0%	0%	2%	14%	0%	0%	0%	20%	68%	24%
O=C1NC(=O)C(c2ccccc2Cl)=C1Nc1cccc(Cl)c1 [SB-342409]	13%	0%	0%	1%	14%	7%	33%	0%	0%	42%	0%	0%	16%	11%	0%	0%	7%	0%	7%	54%
Cc1ccc(-c2ccc3occ(-c4ccc(S(C)=O)cc4)c3c2)nn1 (stereo not drawn)	0%	24%	29%	36%	4%	0%	0%	0%	0%	0%	0%	0%	35%	0%	13%	0%	0%	11%	0%	0%
O=C(Nc1n[nH]c2nc(-c3ccccc3)ccc12)C1CC1 [SB-708999]	0%	27%	0%	45%	35%	61%	0%	12%	2%	10%	36%	0%	2%	88%	10%	0%	0%	0%	7%	86%
Cl.N#CCc1ccc(Nc2nccc(Nc3ccc(Oc4ccccc4)cc3)n2)cc1 [GW639905]	1%	0%	0%	0%	4%	0%	3%	0%	0%	0%	0%	0%	3%	55%	0%	0%	38%	0%	41%	23%
CN(C)c1ncnc2nc[nH]c12 [SKF-31736]	0%	11%	0%	0%	17%	0%	0%	25%	0%	0%	35%	0%	23%	4%	0%	19%	0%	0%	12%	8%
Cl.O=C(Nc1ccc(Oc2ccc3[nH]c(NC(=O)c4ccco4)nc3c2)cc1)Nc1cc(C(F)(F)F)ccc1F [GW683134]	1%	0%	88%	0%	9%	0%	0%	4%	0%	78%	86%	5%	8%	85%	0%	0%	21%	0%	96.7%	63%
COc1ccc(C2=C(Nc3cccc(O)c3)C(=O)NC2=O)cc1 [SB-390766]	0%	0%	93.8%	98.3%	42%	20%	9%	35%	0%	0%	0%	0%	0%	7%	32%	3%	2%	0%	4%	86%
CC(C)c1nc(-c2cccc(NS(=O)(=O)c3c(F)cccc3F)c2)c(-c2ccnc(Nc3ccc(N4CCOCC4)nc3)n2)s1.Cl [GSK1723980]	0%	79%	0%	99.1%	99.7%	96.2%	56%	94.4%	98.9%	62%	6%	75%	74%	98.9%	24%	97.8%	0%	13%	97.5%	0%
Cc1ccc(NC(=O)c2ccnc(N3CCCCC3)c2)cc1-c1ccc(C(=O)NCC2CC2)cc1 [GW775610]	0%	0%	0%	36%	0%	20%	0%	0%	8%	0%	39%	1%	9%	33%	0%	75%	0%	39%	38%	11%
COc1cccc(C2=C(Nc3cccc(O)c3)C(=O)NC2=O)c1 [SB-390771]	15%	0%	0%	18%	13%	0%	0%	0%	0%	98.3%	17%	0%	86%	7%	0%	0%	0%	0%	4%	73%
CN(c1ccc(F)c(NC(=O)c2cccc(OC(C)(C)C#N)c2Cl)c1)c1ccc2nc(NC(=O)C3CC3)sc2n1	0%	0%	0%	0%	1%	4%	7%	12%	0%	24%	2%	0%	0%	27%	0%	0%	0%	13%	93.7%	0%
CN(C)CCOc1ccc(-c2cc(-c3ccc(Cl)c(O)c3)c(-c3ccncc3)[nH]2)cc1.Cl.Cl [SB-684387]	14%	0%	6%	0%	0%	9%	15%	39%	0%	21%	38%	18%	28%	39%	0%	0%	7%	33%	90.8%	32%

Compound	%Inh (CDC2L2)	%Inh (CDC2L5)	%Inh (CDK11)	%Inh (CDK2)	%Inh (CDK3)	%Inh (CDK4-cyclinD1)	%Inh (CDK4-cyclinD3)	%Inh (CDK4)	%Inh (CDK5)	%Inh (CDK7)	%Inh (CDK8)	%Inh (CDK9)	%Inh (CDKL1)	%Inh (CDKL2)	%Inh (CDKL3)	%Inh (CDKL5)	%Inh (CHEK1)	%Inh (CHEK2)	%Inh (CIT)	%Inh (CLK1)
O=C(Nc1n[nH]c2nc(-c3cccc(O)c3)ccc12)C1CC1 [SB-711805]	0%	46%	0%	38%	49%	20%	25%	15%	0%	23%	0%	0%	30%	80%	0%	9%	0%	25%	21%	20%
Nc1ncnc2scc(-c3ccc(NC(=O)Cc4cc(F)ccc4F)cc3)c12.O=C(O)C(F)(F)F [SB-731254-M]	36%	0%	99%	0%	0%	0%	11%	0%	2%	0%	93.8%	0%	30%	28%	2%	5%	9%	0%	12%	16%
O=C(Nc1n[nH]c2nc(-c3ccccc3O)ccc12)C1CC1 [SB-711880]	0%	11%	0%	37%	22%	25%	17%	0%	0%	7%	0%	0%	42%	98.5%	17%	0%	3%	0%	0%	66%
CSc1ccc(NC2=C(c3ccc(Cl)cc3)C(=O)NC2=O)cc1 [SB-317658]	2%	0%	0%	6%	18%	0%	0%	12%	28%	36%	0%	0%	0%	0%	0%	0%	0%	13%	0%	17%
Cc1ccc(C)c(NC(=O)Nc2ccc(C)c(-c3ccc(C(=O)Nc4ccncc4)cc3)c2)c1 [GSK1398473]	5%	0%	74%	0%	0%	0%	2%	0%	2%	0%	4%	0%	0%	42%	0%	24%	22%	0%	96.1%	24%
CN(C)CCNS(=O)(=O)c1ccc(-c2ccnc3[nH]ccc23)cc1 [GSK977620]	0%	0%	5%	0%	0%	0%	0%	11%	0%	45%	0%	0%	0%	8%	0%	0%	35%	27%	27%	88%
Nc1ncc(-c2cn[nH]c2)c2scc(-c3ccc4c(c3)CCN4C(=O)Cc3ccccc3)c12 [GSK2593067]	0%	0%	23%	0%	2%	0%	0%	0%	0%	0%	37%	0%	0%	28%	0%	0%	0%	0%	0%	40%
CCNc1nccc(-c2c(-c3ccc(F)cc3)ncn2C2CCN(C)CC2)n1	16%	0%	19%	0%	0%	0%	0%	0%	0%	0%	0%	0%	30%	0%	0%	0%	7%	0%	30%	35%
COc1ccc(NC(=O)c2ccoc2)cc1-c1ccc(C(=O)NCC2CC2)cc1 [GW810437]	6%	16%	11%	0%	2%	0%	0%	15%	0%	26%	38%	16%	11%	0%	2%	6%	0%	0%	0%	0%
CCn1c(-c2nonc2N)nc2c(-c3ccccc3)ncc(OCCCN)c21.O=C(O)C(F)(F)F.O=C(O)C(F)(F)F [GSK260205]	0%	0%	0%	0%	0%	0%	0%	0%	0%	0%	1%	0%	7%	31%	0%	0%	0%	0%	98.9%	14%
COc1cccc2c(-c3ccncc3)c(-c3ccc(F)cc3)nn12 [GW468513]	4%	0%	8%	4%	6%	27%	0%	0%	0%	0%	42%	0%	2%	38%	0%	0%	0%	0%	98%	6%
CC(=O)Nc1cn2nc(Oc3cccc(NC(=O)c4cccc(C(F)(F)F)c4)c3)ccc2n1	14%	0%	29%	2%	24%	0%	0%	0%	0%	0%	70%	0%	48%	44%	6%	0%	0%	0%	99.8%	5%
Cl.Cl.NC(CNC(=O)c1cc(Br)c(-c2ccnc3[nH]ccc23)s1)c1ccccc1 (stereo not drawn) [GSK1322949]	9%	0%	42%	0%	25%	17%	0%	23%	0%	47%	60%	15%	12%	26%	0%	5%	0%	46%	98.1%	90.9%
CN1CCN(Cc2ccc(NC(=O)Nc3ccc(N(C)c4ccnc(Nc5ccc(CS(C)(=O)=O)cc5)n4)cc3)cc2)CC1.Cl [GW827654]	38%	99.8%	60%	16%	0%	50%	97.8%	65%	58%	53%	60%	50%	71%	99.8%	99.6%	0%	0%	78%	23%	42%
COC(=O)Nc1nc2cc(Oc3ccc(NC(=O)Nc4cccc(SC)c4)cc3)ccc2[nH]1.Cl [GW697999]	1%	0%	8%	0%	8%	34%	0%	49%	0%	54%	47%	0%	21%	86%	0%	0%	2%	28%	98%	19%
CCNC(=O)/C=C/c1n[nH]c2cc(Sc3ccccc3C(=O)NC)ccc12	0%	9%	10%	0%	39%	0%	0%	1%	41%	23%	20%	13%	17%	26%	17%	15%	0%	0%	0%	17%
Cn1cc(-c2ccc3c(c2)CCN3C(=O)Cc2cc(F)cc(C(F)(F)F)c2)c2c(N)ncnc21 [GSK2635225]	24%	0%	95.2%	6%	4%	0%	0%	32%	0%	11%	91.8%	7%	11%	24%	0%	0%	8%	0%	28%	11%
O=C(O)C(F)(F)F.O=c1[nH]ccc2nc(N[C@@H]3CCNC3)nc(Nc3cc(Cl)cc(Cl)c3)c12 [GSK2188764]	24%	0%	2%	0%	30%	38%	23%	13%	44%	85%	0%	34%	37%	24%	0%	0%	100%	85%	67%	82%
